Over roughly 110,000 compounds, “z-score” has its median near -0.1; the highest 2% begin near 2. The full list was thinned out, with the highest values kept by preference. Active and inactive are the calls of the source.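 Rule for the calls: active = z-score in the third read window above 3 or below -3; inactive = the rest.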
Molecular target: Metabotropic glutamate receptor 8 (Rattus norvegicus) (UniProt P70579)
Assay: rat mGluR8 modulators via GIRK flux, primary screen, cell-based, thallium flux, HTS (AID 488969)
Conditions: HEK293 rat mGluR8, GIRK (G protein-gated inwardly rectifying potassium channel) thallium flux, FluoZin2; at 10 µM; stronger effect = higher value; submaximal glutamate (EC20) added with thallium

Sequence of Metabotropic glutamate receptor 8 (Rattus norvegicus) (P70579 whole entry, looked up): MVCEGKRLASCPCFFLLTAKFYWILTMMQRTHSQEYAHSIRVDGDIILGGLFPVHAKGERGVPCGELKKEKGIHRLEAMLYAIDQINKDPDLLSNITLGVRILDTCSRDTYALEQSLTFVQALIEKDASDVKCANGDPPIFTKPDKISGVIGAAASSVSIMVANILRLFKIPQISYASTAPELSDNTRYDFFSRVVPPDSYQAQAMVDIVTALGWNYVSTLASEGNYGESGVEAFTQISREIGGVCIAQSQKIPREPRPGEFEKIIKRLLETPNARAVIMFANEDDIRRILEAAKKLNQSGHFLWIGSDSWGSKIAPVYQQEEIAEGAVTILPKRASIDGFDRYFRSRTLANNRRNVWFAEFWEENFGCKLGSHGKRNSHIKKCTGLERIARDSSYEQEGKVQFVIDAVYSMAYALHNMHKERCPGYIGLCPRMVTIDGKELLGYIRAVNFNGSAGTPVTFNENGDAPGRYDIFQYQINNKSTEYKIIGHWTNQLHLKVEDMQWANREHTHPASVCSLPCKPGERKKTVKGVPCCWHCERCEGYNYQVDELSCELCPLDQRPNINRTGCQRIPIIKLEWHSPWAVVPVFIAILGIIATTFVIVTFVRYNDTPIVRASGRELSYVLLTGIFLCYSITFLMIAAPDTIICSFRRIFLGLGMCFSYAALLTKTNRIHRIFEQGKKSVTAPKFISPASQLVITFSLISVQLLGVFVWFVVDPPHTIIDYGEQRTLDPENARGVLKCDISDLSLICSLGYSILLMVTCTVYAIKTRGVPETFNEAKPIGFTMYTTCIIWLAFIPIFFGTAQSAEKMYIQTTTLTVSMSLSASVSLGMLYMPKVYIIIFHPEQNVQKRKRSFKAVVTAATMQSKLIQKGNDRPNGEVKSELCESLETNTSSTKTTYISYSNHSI

Going from `O=C1/C(=C/c2cccnc2)SC(=S)N1c1ccc(F)cc1` to `S=c1[nH]cc(-c2ccccc2)n1-c1cccc(Cl)c1`, the z-score rises from -0.12 to 2.94.

Going from `CCC(=O)n1nc(-c2ccccc2)nc1N` to `CCCC(=O)n1nc(-c2cccnc2)nc1N`, the z-score rises from -0.874 to 0.575.

Going from `S=C(NC1CCCCC1)N(CCc1nc2ccccc2[nH]1)C1CCCC1` to `c1ccc2c(c1)ncn2CCC1CCCCC1`, the z-score rises from -1.02 to 0.093.

First: CC1Cc2ccccc2N1C(=O)CCNS(=O)(=O)c1cccc2nsnc12 (centres undefined)
Second: Cn1c(SCC(=O)NCc2ccco2)nc2ccccc2c1=O
The z-score of the first is higher: 0.906 for the first, -0.354 for the second.

Compared with `CCOC(=O)c1cc(C(C)=O)c(=O)n(C)c1N`, `CCOC(=O)c1cc2n(c1/N=C/N(C)C)-c1ccccc1C2=O` is lower in z-score: -0.198 for the first, -0.437 for the second.

Compared with `CCOC(=O)c1c(C)[nH]c(C)c1C(=O)COC(=O)/C=C/c1ccc(OC(F)F)cc1`, `CCOC(=O)c1c(-c2ccc(OC)cc2)csc1/N=C/N(C)C` is higher in z-score: -0.244 for the first, -0.193 for the second.

First: COCC(C)n1c(SCC(=O)NNC(=O)c2ccccc2)nc2ccccc2c1=O (centres undefined)
Second: O=C(CSc1nc2ccccc2c(=O)n1Cc1ccco1)NCc1ccco1
The z-score of the first is higher: -0.346 for the first, -0.352 for the second.

Going from `CCOC(=O)/C(C#N)=C/C1=C(N2CCCC2)CC(C)(CC)OC1` (centres undefined) to `CCOC(=O)/C(C#N)=C\C1=C(N2CCCC2)CC(C)(C)OC1`, the z-score rises from -0.501 to 0.457.

Going from `CCOC(=O)/C(C#N)=C/C1=C(N2CCCC2)CC(C)(C)OC1` to `CCC(=O)Nc1ccc(S(=O)(=O)N2CCCCC2)cc1OC`, the z-score falls from 2.75 to 0.0489.

Going from `Cc1ccc(S(=O)(=O)N2C(=O)C(c3ccccc3)SC2=Nc2ccccc2)cc1` (centres undefined) to `O=C1CC(c2cccc(F)c2)SC(N(c2ccccc2)c2ccccc2)=N1` (centres undefined), the z-score falls from 0.00767 to -0.127.

Compared with `CN(CCO)c1ccc([N+](=O)[O-])cc1C(=O)O`, `O=C(N/N=C/c1ccc[nH]1)c1cccc([N+](=O)[O-])c1` is lower in z-score: 0.404 for the first, -0.104 for the second.

Going from `CCOc1ccc(S(=O)(=O)Nc2ccccc2C(=O)N/N=C/c2c(OC)ccc3ccccc23)cc1` to `O=C(Nc1ccccc1C(=O)N/N=C/c1ccco1)c1ccccc1Cl`, the z-score rises from -0.58 to 0.924.

First: Cc1nc2ccccc2cc1C(=O)N/N=C/c1ccco1
Second: O=C(N/N=C/c1ccco1)c1ccncc1
The z-score of the first is higher: 0.211 for the first, 0.0764 for the second.

First: O=C(Nc1ccccc1C(=O)N/N=C/c1ccco1)c1ccc(Cl)cc1
Second: CC(=O)Nc1ccc(NC(=O)c2ccc(Cn3cc(Cl)cn3)cc2)cc1
The z-score of the first is higher: 0.162 for the first, -0.369 for the second.

Going from `Cc1cc(C)nc(N/N=C/c2ccccc2OCc2cccc(Br)c2)n1` to `Cc1ccc2nc(NC(=O)CSc3nc4ccccc4o3)sc2c1`, the z-score rises from -0.027 to 0.182.

Going from `O=C(NN1C(=O)C2C3C=CC(C4CC34)C2C1=O)c1ccc(Cl)cc1Cl` (centres undefined) to `Cc1ccc(S(=O)(=O)N2CC(O)CC2C(=O)Nc2ccc3c(c2)CCC3)cc1` (centres undefined), the z-score rises from -0.0308 to 2.07.

Going from `Cc1ccc(-c2nnn(CC(=O)N(c3ccccc3)C(C(=O)NC(C)(C)C)c3cccs3)n2)o1` (centres undefined) to `CC(=O)C(/C=N/c1cc(-c2ccc(C)cc2)nn1-c1ccccc1)=C(\C)O`, the z-score falls from -0.243 to -0.251.

Going from `CCCC(=O)Nc1c2c(nn1-c1ccc(OC)cc1)CS(=O)C2` (centres undefined) to `CNC(=O)CN1C(=O)c2cccc3cccc1c23`, the z-score rises from -1.01 to 0.394.

First: COc1ccc(Cl)cc1N(C)C(=O)CCc1nc(-c2ccc(C)cc2)no1
Second: COc1cc(OC)cc(C(=O)NCc2nc(-c3ccccc3)no2)c1
The z-score of the first is higher: 0.139 for the first, -0.942 for the second.

First: CC(=O)Nc1ccc(SCC(=O)Nc2ccccc2-c2ccccc2)cc1
Second: CCc1ccc(NC(=O)CSc2nc3ccccc3c(=O)n2CCCC(=O)N2CCCC2)cc1
The z-score of the first is higher: -0.153 for the first, -0.305 for the second.

Going from `CCNC(=S)N/N=C/c1ccco1` to `CCCCNC(=S)N/N=C/c1ccc(C)s1`, the z-score rises from 0.768 to 1.81.

Compared with `CC(C)/C=N/NC(=O)c1ccc(Cl)cc1`, `NC(=O)c1ccc(F)cc1` is higher in z-score: -0.254 for the first, 0.635 for the second.

Going from `CCNC(=S)NS(=O)(=O)c1ccccc1` to `CCCCNC(=S)Nc1ccccc1F`, the z-score rises from -0.195 to 0.54.

Compared with `O=C1c2cccc3cccc(c23)C(=O)N1OS(=O)(=O)c1ccc(Cl)cc1`, `CC(=O)N1C(=O)c2cccc3cccc(c23)C(=O)N1C(C)=O` is higher in z-score: 0.123 for the first, 0.73 for the second.

Going from `CCC(Sc1nc2ccccc2c(=O)[nH]1)C(=O)O` (centres undefined) to `C/C(N)=C(/C#N)C(=O)CSc1nc2ccccc2c(=O)n1CCCO`, the z-score falls from 0.219 to -0.389.

First: CC(C)(C)c1ccc(S(=O)(=O)NCC(=O)N2CCN(C(=O)c3ccco3)CC2)cc1
Second: O=C(NCC(=O)N1CCN(c2ncccn2)CC1)c1cccs1
The z-score of the first is lower: -0.0781 for the first, 0.235 for the second.

First: O=C(CCSCCC(=O)NCc1ccc(F)cc1)NCc1ccc(F)cc1
Second: COC(=O)c1ccc(CSc2ccc3nnc(-c4cccc(F)c4)n3n2)o1
The z-score of the first is higher: -0.471 for the first, -0.901 for the second.

Compared with `COc1ccc2c(c1)c1nc3ccccc3nc1n2Cc1ccc(OC(C)C)c(OC)c1`, `COc1cc(OC)cc(C(=O)Nc2ccc(-c3nc4ccccc4o3)cc2)c1` is higher in z-score: -0.644 for the first, -0.273 for the second.

Compared with `Cn1cc(-c2nnnn2-c2ccc(Cl)cc2)c(C(F)(F)F)n1`, `C/C(N)=C(/C#N)C(=O)CSc1nnnn1-c1ccc(C)cc1` is higher in z-score: 0.131 for the first, 0.331 for the second.

Going from `CCCCc1nc(NCc2ccccc2)c(C#N)c2c1COC(C)(C)C2` to `CCOCCCn1c(SCC(=O)/C(C#N)=C(\C)N)nc2ccccc2c1=O`, the z-score falls from 0.531 to -0.243.

First: O=C(NCCCN1CCOCC1)c1ccc(CS(=O)(=O)c2ccc(Br)cc2)o1
Second: CCCCOc1ccc(Cc2c(Cl)nc(SC)nc2N2CCOCC2)cc1
The z-score of the first is lower: -0.0398 for the first, 0.0392 for the second.

Going from `S=c1[nH]cc(-c2ccccc2)n1-c1ccccc1` to `S=c1[nH]cc(-c2ccccc2)n1-c1ccccc1Cl`, the z-score rises from 0.267 to 0.447.

First: Cc1ccc(-n2cc[nH]c2=S)cc1C
Second: Cc1cccc(-n2cc[nH]c2=S)c1
The z-score of the first is higher: 1.42 for the first, 0.0616 for the second.

First: Cn1c(-c2ccccc2)cccc1=O
Second: CCn1c(-c2ccccc2)c[nH]c1=S
The z-score of the first is higher: 0.333 for the first, 0.254 for the second.

First: S=c1[nH]cc(-c2ccc(Cl)cc2)n1-c1ccccc1
Second: C=CCn1c(-c2ccccc2)c[nH]c1=S
The z-score of the first is higher: 1.94 for the first, 0.229 for the second.

Compared with `S=c1[nH]ccn1-c1cccc(Cl)c1`, `COc1cc(CN2CCN(c3cccc(Cl)c3)CC2)cc(OC)c1OC` is lower in z-score: 2.29 for the first, -0.348 for the second.

First: COc1ccnc(N2CCN(c3ccccc3)CC2)c1C#N
Second: c1ccc(C(c2ccccc2)N2CCN(c3nc4ccccc4n4cnnc34)CC2)cc1
The z-score of the first is higher: 0.0026 for the first, -0.222 for the second.

Going from `COc1cccc(/C(O)=C2/C(=O)C(=O)N(CCN(C)C)C2c2ccccn2)c1` (centres undefined) to `COc1cccc(C(=O)Nc2ccccc2)c1`, the z-score rises from -0.249 to -0.0644.

Going from `Cc1ccc(NC(=O)N2C(=O)C3(OCCO3)c3ccccc32)cc1` to `Cc1ccc(S(=O)(=O)N2Cc3ccccc3CC2C(=O)Nc2ccc3c(c2)OCO3)cc1` (centres undefined), the z-score rises from -0.237 to -0.0374.

Going from `COc1ccc(-c2cc(C(F)F)n3ncc(C(=O)N4CCN(C)CC4)c3n2)cc1` to `COc1ccc(-c2cc3nc(C4CCN(C(=O)OC(C)(C)C)CC4)c(C(=O)O)cn3n2)cc1`, the z-score falls from -0.201 to -0.691.

Compared with `COc1cc(C2C(C(=O)N3CCOCC3)=C(C)NC3=C2C(=O)CCC3)ccc1OC(C)=O` (centres undefined), `C/C(N)=C(/C#N)C(=O)CSc1nc2ccccc2c(=O)n1-c1ccc(C)c(Cl)c1` is lower in z-score: 0.401 for the first, -0.275 for the second.

Compared with `COCCCNCCCCOc1cccc(Br)c1`, `COc1cccc(C(=O)Nc2c(F)c(F)c(F)c(F)c2F)c1` is lower in z-score: 0.266 for the first, -0.711 for the second.

Going from `CC(=O)Nc1nc2ccc(C(=O)NC3CCCCC3)cc2s1` to `Cc1ccc2nc(NC(=O)c3ccc4ncsc4c3)sc2c1`, the z-score rises from -0.32 to 0.195.

Going from `Nc1nc2ccc(-c3nc4ccccc4o3)cc2s1` to `CC(=O)Nc1nc2ccc(-c3nc4ccccc4o3)cc2s1`, the z-score rises from -0.112 to 2.69.

First: Cc1cccc(N2CSC3=C(C#N)C(c4ccc(C)o4)CC(=O)N3C2)c1 (centres undefined)
Second: C/C(N)=C(/C#N)C(=O)CSc1nc2cc(Cl)ccc2c(=O)n1-c1ccc(C)cc1
The z-score of the first is lower: -0.375 for the first, 2.69 for the second.

Going from `CCOC(=O)/C(=C\Nc1ccc(OC(F)(F)F)cc1)Sc1ncc(C(F)(F)F)cc1Cl` to `O=C(O)c1cccc(Nc2ncnc3c2cnn3-c2ccccc2)c1`, the z-score falls from -0.436 to -1.14.

First: CN(c1cccc(NC(=O)c2ccccc2N(C)S(=O)(=O)c2ccccc2)c1)S(C)(=O)=O
Second: NS(=O)(=O)c1ccc(N2N=C(c3ccccc3)CC2c2cccc(F)c2)cc1 (centres undefined)
The z-score of the first is lower: -0.199 for the first, 0.17 for the second.

First: Cc1ccc(S(=O)(=O)Nc2ccc3c(c2)CCC3)cc1
Second: Cc1ccccc1Nc1nc(N)nc(CSc2nc3ccccc3c(=O)n2C)n1
The z-score of the first is lower: -0.101 for the first, 0.919 for the second.

Work on `COCCn1c(SCc2nc(N)nc(Nc3ccccc3C)n2)nc2ccccc2c1=O` yielded a z-score of -0.279.

For `CCCC(=O)n1nc(-c2ccccc2)nc1N`, the z-score was 9.34 (active).
For `CCOC(=O)c1cc2n(c1N)-c1ccccc1C2=O`, the z-score was 5.13 (active).
`Cc1ccccc1C(=O)Nc1ccccc1C(=O)N/N=C\c1ccco1` was tested, and the z-score was 5.6 (active).
`O=C(Nc1ccccc1C(=O)N/N=C/c1ccco1)c1ccccc1` was tested, and the z-score was 3.37 (active).
With `O=C(N/N=C1/C(=O)c2cccc3cccc1c23)c1ccc(Cl)cc1` the z-score was 3.2 (active).
For `CCCCNC(=S)N/N=C1\C(=O)c2cccc3cccc1c23`, the z-score was 3.16 (active).
`CCNC(=S)N/N=C1\C(=O)c2cccc3cccc1c23` was tested, and the z-score was 12.9 (active).
`CNC(=S)N/N=C1\C(=O)c2cccc3cccc1c23` was tested, and the z-score was 14.1 (active).
With `CCn1c(-c2ccc(-c3ccccc3)cc2)c[nH]c1=S` the z-score was 3.86 (active).
`Cn1c(-c2ccc(-c3ccccc3)cc2)c[nH]c1=S` was tested, and the z-score was 4.21 (active).
`CNC(=O)c1ccc2nc(NC(C)=O)sc2c1` was tested, and the z-score was 8.42 (active).
For `COc1cccc(C(=O)Nc2nc(-c3ccccc3)c(-c3ccccc3)o2)c1`, the z-score was 7.83 (active).
`COc1cc(OC)cc(C(=O)Nc2nc(-c3ccccc3)c(-c3ccccc3)o2)c1` was tested, and the z-score was 3.64 (active).
`Fc1cccc(C2NN=C(c3ccccc3)S2)c1` (centres undefined) was tested, and the z-score was 6.37 (active).
With `CCCCn1c(SCc2nc(N)nc(Nc3ccccc3C)n2)nc2ccccc2c1=O` the z-score was 3.44 (active).
`CCCCn1c(SCC(=O)NCc2ccco2)nc2ccccc2c1=O` was tested, and the z-score was 6.36 (active).
With `CCCCn1c(SCC(=O)/C(C#N)=C(\C)N)nc2ccccc2c1=O` the z-score was 5.63 (active).

Reference: PubChem BioAssay AID488969 (Vanderbilt High Throughput Screening Facility, 2010)
